We go through 66 compounds from ChEMBL document CHEMBL4513216, “Probing the Open Global Health Chemical Diversity Library for Multistage-Active Starting Points for Next-Generation Antimalarials” (ACS Infect Dis, 2020).

Hit rate of the full screen: of about 68,000 compounds, about 2,700 (4%) showed an effect of 50% or more. This is one part of a sample in which strong results are shown more often than they occur.

The test concerns Plasmodium berghei. Nature of the test: Screen against P. berghei liver stage (PbLuc), transformed with Luciferase, at 2uM. The following applies: tested at 2 uM. Type of test: functional, HepG2.
`CCOCC1CCN(C(=O)C(c2cccc(F)c2)N(C)C)CC1` (stereo unspecified): the INHIBITION came out at -15.23%.
As for `Cc1ncc(CN(C)C(=O)Nc2cccc(N3CCNC3=O)c2)s1`, the figure is -82.26%; as for `CC(C)n1cnnc1CCNCc1cn(CCC(N)=O)c2ccccc12`, -9.3%; as for `COc1ccccc1OC1CCN(C(=O)CCCn2ccnc2)CC1`, 29.9%.
Then `CC(C)c1nccn1CCC(=O)N1CCCC1c1cccn1C` (stereo unspecified), with 22%.
Consider `Cc1nc(N)cc(C2CCN2CCOc2ccccc2)n1` (stereo unspecified), for which the INHIBITION is -43.34%.
As for `Cc1nc(C)n(CC2CN(CCOc3ccc(C#N)cc3)CCO2)n1` (stereo unspecified), the figure is 50.05%; as for `CCO[C@@H]1CCN(C(=O)c2ccc[nH]2)[C@@H]1Cc1cnn(C)c1`, 5.28%; as for `COc1ccccc1C1=NOC(CC2(C(=O)O)CCOCC2)C1` (stereo unspecified), 8.89%.
Turning to `OC(CNCCn1cccn1)c1ccc(C(F)(F)F)cc1` (stereo unspecified), the INHIBITION was -33.92%.
Then `Cc1cc(C(F)(F)F)nc(CCNC(C)Cn2ccnc2)n1` (stereo unspecified), with -15.14%; and `CN(Cc1nnc(-c2ccco2)o1)C(C(N)=O)c1cccc(F)c1` (stereo unspecified), with 5.64%.
Then `COc1ccc(CNC(=O)CCc2nnc3ccccn3c2=O)cc1`, with 8.41%.
Then `COCC(=O)N1CC2(CCN(c3ccccc3)C2)C1`, with -31.82%.
With `CCn1c(C)nnc1SCCNC(=O)Cn1cnc2ccccc2c1=O`, the INHIBITION is 38.67%.
Then `CCN(C)C[C@@H]1CN(C(=O)c2cc(C(F)(F)F)n[nH]2)C[C@@H]1CO`, with 51.9%; and `COc1cccc(CC2CN(C3CCN(C(C)=O)CC3)CCO2)c1` (stereo unspecified), with 17.75%.
As for `O=C(NC1CCCN(c2ccc(OC(F)F)cc2)C1)c1c[nH]nn1` (stereo unspecified), the figure is 5.48%; as for `COc1ccc(OC)c(C2CCN(c3ccc4cc[nH]c4n3)C2)c1` (stereo unspecified), 29.98%; as for `Cc1ccc(CN2CCC3(CC(C(=O)NC4CCC4)=NO3)C2)o1` (stereo unspecified), -27.21%.
As for `CCc1c(C)nc2ccccc2c1N1CCC(O)CC1`, the figure is 60.13%.
Consider `O=C(CCCc1nnc(-c2ccccc2)o1)N1CCN(C2CC2)CC1`, for which the INHIBITION is recorded as 21.64%.
As for `CCOC(=O)c1cnn(C2CCN(C(=O)CC(C)(C)C)CC2)c1N`, the INHIBITION is on record as -40.25%.
On to `COCCN1C(=O)[C@]2(CC[C@@H]3CN(C(=O)NC(C)C)C[C@@H]32)N=C1C`, for which the INHIBITION was 16.91%.
As for `CCC(C)c1cc(C(=O)N(CC(=O)NC)c2cccc(F)c2)on1` (stereo unspecified), the figure is -7.58%; as for `O=C([C@H]1CCCN1)N1CC2(CCNCC2)c2cc(Cl)ccc21`, 0.57%.
As for `CCOC(=O)N1CC2(CCNCC2)c2cc(Cl)ccc21`, the figure is -12.43%; as for `Cc1ccc(N2C(=O)N[C@@H]3CCN(C(=O)C4CC4)[C@@H]3C2=O)cc1`, 56.76%; as for `c1cnc(-c2nn3c(CN4CCOCC4)nnc3s2)cn1`, 26.03%.
Take `CN(Cc1ccsc1)C(=O)Nc1ccc(S(C)(=O)=O)cc1`: the INHIBITION is recorded as -12.75%.
Then `COCc1ccc(C(=O)N2CCOCC2c2ccc(C)o2)cc1` (stereo unspecified), with 62.13%; and `CCOc1ncccc1CNCc1c(C)nn(C)c1N(C)C`, with 47.87%.
For `Cc1[nH]c2ccccc2c1-c1ccnc(N[C@H](CO)CC(C)C)n1`, the INHIBITION worked out at -48.87%.
As for `CC(C)c1nc(C2CCCN2Cc2ccon2)no1` (stereo unspecified), the figure is 56.02%; as for `COCC(=O)N1CC(=O)c2sc(Nc3ccc(F)cc3F)nc2C1`, -0.83%.
Then `O=C(c1cscn1)N1C[C@@H]2C[C@@H](c3nnc(C4CC4)o3)O[C@@H]2C1`, with -4.1%; and `COc1ccc(CS(=O)(=O)CC(=O)NCC2CC2)cc1F`, with 29.89%; and `COCCOc1ncccc1C(=O)N1CCCC1Cn1cc(C)cn1` (stereo unspecified), with -17.31%.
Take `c1ccc2[nH]c(C3CCN(Cc4nc(C5CC5)no4)CC3)cc2c1`: the INHIBITION amounted to -3.99%.
Then `COc1ncc(CN2C[C@@H]3CC[C@@](O)(c4ccc(C)cn4)[C@@H]3C2)cn1`, with -2.21%; and `CCc1cnc(CN(C(C)=O)C2CCN(CCN3CCCCC3)C2)o1` (stereo unspecified), with 56.02%; and `CC(O)CNC(=O)NCc1cccnc1OC1CCCC1` (stereo unspecified), with 59.73%.
With `O=C(Cc1cccs1)N1CC(c2nc(-c3cnccn3)no2)C1`, the INHIBITION is given as 50.2%.
As for `O=C(c1cccnc1)N1CCC2(CC1)CN(c1ccccn1)CCO2`, the figure is -1.81%; as for `CCS(=O)(=O)N1CC[C@@H]2[C@H](CC1)N(CC(C)C)CCS2(=O)=O`, 40.5%.
Then `COCCOCC(=O)NC1CCN(c2ccccn2)CC1`, with -1.01%; and `CCN(Cc1ncc(C(C)(C)C)o1)Cc1ccccc1C`, with -47.18%; and `O=C1CCC2(CCCN(C(=O)Cc3ccccc3)C2)N1` (stereo unspecified), with 60.05%.
Then `O=C(NCC1CC1)c1ccc(NC(=O)c2ccco2)cc1`, with 24.44%; and `CN(C)S(=O)(=O)N1CCC2(COCc3cnc(-c4cccnc4)nc32)C1` (stereo unspecified), with 19.51%; and `CCCc1nnsc1C(=O)NCC1CCN(S(C)(=O)=O)CC1`, with -4.49%.
Turning to `C=C(C)COc1cccc(C(=O)N(CC)Cc2nccn2C)c1`, the INHIBITION is on record as 52.98%.
Then `O=C(CSCC1CC1)N1CCCC(c2nccn2Cc2ccccn2)C1` (stereo unspecified), with -17.83%.
Then `CN(CCCOc1ccc(F)cc1)S(=O)(=O)c1cnn(C)c1`, with -6.65%.
Then `CCOC(=O)c1nc(COc2c(C)occc2=O)no1`, with 54.13%; and `CCC(CC)c1cc(CNC(=O)N2CCCC(N(C)C)C2)on1` (stereo unspecified), with 28.23%; and `Cc1noc(C)c1CN1C[C@@H]2COC[C@H](C(=O)N3CCCCO3)[C@@H]2C1`, with -60.98%.
On to `Cn1c(=O)[nH]c(=O)c2c1nc1n2CC(c2ccc(Cl)cc2)O1` (stereo unspecified), for which the INHIBITION was 13.01%.
Then `O=C(NCC1(O)COCCN(Cc2ccc(O)cc2)C1)c1cnccn1` (stereo unspecified), with 30.1%; and `N#Cc1cccnc1N1CCCN(C(=O)CCc2cccs2)CC1`, with 10.1%; and `CCOC(=O)N1CCc2ccccc2C12CCNCC2`, with 4.38%.
Then `COCCN(Cc1nccs1)C(=O)c1cc(-c2ccc(C)o2)n[nH]1`, with 52.98%; and `CNC(=O)c1ccc(C(=O)N2CCCC(n3cc(C)cn3)C2)cn1` (stereo unspecified), with 16.64%.
For `COc1ccc(C(=O)C2CCCN(Cc3cc(C)n[nH]3)C2)c(OC)c1` (stereo unspecified), the INHIBITION is 15.08%.
Then `CC(NC(=O)N(C)Cc1cccc(OC(F)F)c1)c1nncn1C` (stereo unspecified), with 59.03%; and `Cn1cc(CNC2CCc3c(ccc(=O)n3Cc3cccnc3)C2)cn1` (stereo unspecified), with 17.69%.
